Sampled rows, rich in hits. Any-hit rate of the full collection: about 19%.
MCF10A rerep – DNA re-replication induction in MCF 10a cells; MCF 10A DNA re-replication, Hoechst nuclear intensity, 48 h; Potency, µM (titrated, usually from 46.1 µM), for the others: top-dose activity, positive = re-replication, actives largely listed as activators; hit rate 2.9% among 350,000; AID 624296; also: potency is read from the fitted curve at half-maximal effect; % of control where 0% means no effect; nearly all actives have a fitted effect of over 50% in size
SW480 rereplic – induces DNA re-replication in SW480 colon adenocarcinoma cells; SW480 DNA re-replication, Hoechst DNA content imaging, 48 h; AID 624297; Potency, µM (doses to about 46.1 µM), for the others: at the top dose re-replication activation, actives largely listed as activators; hit rate 1.8% among 340,000; also: potency is read from the fitted curve at half-maximal effect; % of control where 0% means no effect; nearly all actives have a fitted effect of over 55% in size
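Cells (250 per well) received 23 nL compound or DMSO by pin tool and were kept 48 hr at 37 C, 5% CO2. Nuclei were then stained with Hoechst for 40 min and scanned for DNA content.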
TDP1 cell noCPT – qHTS for Inhibitors of human tyrosyl-DNA phosphodiesterase 1 (TDP1): qHTS in cells in absence of CPT; DT40 Tdp1-/- hTDP1 cells, no CPT, ATP luminescence, 48 h; Potency, µM (highest dose often 46.2 µM), for the others: at the highest dose activity change, negative = growth inhibition, hits mostly inhibitors; hit rate 15% among 420,000; also: potency is read from the fitted curve at half-maximal effect; % is scaled to controls: 0 for no effect and ±100 for the full control effect; nearly all actives have a fitted effect of over 55% in size
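Seeded 400 DT40-hTDP1 cells/well (vehicle DMSO, no 20 nM CPT); pinned compounds; ≥48 hr at 37 °C; CellTiter-Glo luminescence as viability measure.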
DT40 TDP1 CPT – growth inhibition of DT40 Tdp1-/-;hTDP1 cells with camptothecin (screen for TDP1 inhibitors) | chicken DT40 Tdp1-/-;hTDP1 cells + 20 nM CPT, ATP luminescence, 48 h | Potency, µM (top dose mostly 46.2 µM), for inactives: at the top dose activity change, negative = growth inhibition, most hits filed as inhibitors | hit rate 12% among 420,000 | AID 686979; also: potency is read from the fitted curve at half-maximal effect; % is scaled to controls: 0 for no effect and ±100 for the full control effect; nearly all actives have a fitted effect of over 55% in size
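Chicken DT40 Tdp1-/- cells complemented with human TDP1, 400 cells/well, exposed to compounds plus 20 nM camptothecin for at least 48 h at 37 C; viability read as ATP content by CellTiter-Glo luminescence.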
Chronic BCR inh – chronic active BCR signaling inhibition; ABC-DLBCL IkBa-CBG/CBR reporter, luminescence ratio, 4 h; Potency, µM (highest dose often 46.1 µM), for the others: at the top dose activity change, negative = inhibition, usual class: inhibitors; hit rate 0.05% among 340,000; AID 493014; active = well fitted inhibition curve with a large enough effect in the signal ratio, with a control signal flat, not every such curve was filed as active; inconclusive = small, poorly fitted or top-dose-only effect, or effect the other way, or a change in a side signal; the % refers to the signal ratio;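 also: potency is read from the fitted curve at half-maximal effect; plate controls were basal doxycycline-induced cells for no effect and cells given 10 µM MG132 for full effect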
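TMD8 ABC-DLBCL cells carrying doxycycline-inducible green luciferase fused to IkappaBalpha plus unfused red luciferase were exposed to compounds (up to 46 uM) for 4 hrs at 37C. Activity came from the overlap-corrected green/red luminescence ratio.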
IL-1B inflam inh – inhibitors of inflammasome signaling (IL-1 beta secretion). activity change, % at 57.5 µM. THP-1 LPS/ATP IL-1B secretion, AlphaLISA, 16 h; stronger effect = lower value. hit rate 4.7% among 360,000; in the data active = activity change below about -50%; inconclusive = mostly about -30% to -49%; also: % is scaled to controls: 0 for no effect and ±100 for the full control effect
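Secreted IL-1B measured by AlphaLISA bead assay after 16 h compound exposure of THP-1 cells; compounds (final up to 57.5 uM) added 1 h before LPS (250 ng/mL) and ATP (1.25 mM) stimulation; lower signal means less secretion.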
Numbers without * were called inactive; ? = inconclusive; / = no result given; [ ] = dose if it differs, or a comment. Unless noted, calls follow the shape of the dose curve; as a rule, active = well fitted curve in the direction sought with a large enough effect; inconclusive = small, poorly fitted or top-dose-only effect, or another doubt; inactive = no such curve, though single readings can be large; an effect the other way counts as inactive or inconclusive.

SMILES	MCF10A rerep	SW480 rereplic	TDP1 cell noCPT	DT40 TDP1 CPT	Chronic BCR inh	IL-1B inflam inh
Cc1c(F)cccc1NS(=O)(=O)c1ccc2c(c1)c(=O)n(C)c(=O)n2C	6.9%	-11.3%	14.6µM*	?	?	-15.8
COc1ccc(O)c(C(=O)c2cnc3c(c2)CN(C)C(=O)N3)c1	?	?	18.4µM*	18.4µM*	-5.9%	-11.9
COc1ccc(CCNC(=O)Cn2cc(C(=O)c3ccc(F)cc3)c(=O)c3ccc(C)nc32)cc1OC	/	/	?	-24.4%	/	/
CC(C)CNC(=O)C(=O)Nc1ccc2c(c1)N(S(=O)(=O)c1cccs1)CCC2	3.1%	-28.0%	?	?	?	-5.7
COC(=O)c1cc(S(=O)(=O)N(Cc2ccccc2)C(C)(C)C)c[nH]1	23.1µM*	6.51µM*	16.4µM*	18.4µM*	4.9%	45.8
CCc1[nH]nc(C(=O)N/N=C/c2ccncc2)c1C	3.5%	-19.8%	2.2%	-22.7%	?	-3.1
O=C(CCCCN1CCCCC1)c1ccccc1	13.2%	-7.6%	-14.5%	-8.3%	/	-6.1
CN(C)c1ccc(/C=C/c2ccnc3ccccc23)cc1O	/	/	10µM*	11.2µM*	/	/
OCCNC(=S)Nc1ccc(Cl)c(Cl)c1	-33.6%	-30.1%	-18.3%	5.7%	3.8%	3.2
O=C1/C(=C\c2cccc(O)c2O)SC(=S)N1Cc1ccccc1	?	18.4µM*	23.1µM*	?	-4.5%	-97.6*
COc1ccc(C2=NOC(Cn3nc(-c4ccccc4C)cc3C(=O)O)C2)cc1 (centres undefined)	?	5.0%[9.22 µM]	-17.1%	8.6%	-2.4%	42.9
CCCCNC(=O)C1(C)CCCCN1Cc1ccc2ccccc2c1 (centres undefined)	/	/	?	23.1µM*	/	0.0
CC1CCN(C(=O)Cn2cnc3c2c(=O)n(C)c(=O)n3C)c2ccccc2S1 (centres undefined)	6.1%	9.2%	18.4µM*	?	-0.2%	62.6
CC1(C(=O)NCc2cccc3ccccc23)CCN1Cc1ccc2ccccc2c1 (centres undefined)	/	/	18.4µM*	18.4µM*	/	-4.9
CC(C)(C)c1ccc(CCC2OCC(C[N+]3(C)CCOCC3)O2)cc1 (centres undefined)	?	20.1%	2.06µM*	1.84µM*	0.5%	/
Cc1cc(=O)oc2c1ccc1oc(/C(=N/O)c3ccccc3)c(C)c12	?	-5.8%	25.9µM*	20.6µM*	?	-74.1*
Cc1ccc(N2C(N)=C(C#N)C(c3cc(CN4CCOCC4)cs3)C3=C2CC(C)(C)CC3=O)cc1 (centres undefined)	-1.7%	0.3%	-20.8%	-7.9%	-23.6%	6.3
COc1ccc(CCNC(=O)Nc2nc(C(N)Cc3ccccc3)cs2)cc1OC (centres undefined)	/	/	20.6µM*	?	/	?
C(=N\Nc1nc(-c2ccccc2)cs1)/c1ccco1	10.2%	/	14.6µM*	20.6µM*	?	-21.3
COCCN1C(=O)N[C@@H](c2cccs2)C(C(C)=O)=C1C	-5.1%	-11.7%	-19.0%	-3.3%	/	0.4
Cc1ccc(N(CC(=O)N(C)Cc2ccccc2)S(C)(=O)=O)cc1C	?	-21.0%	-13.0%	-23.5%	-0.8%	5.9
O=C(NNCc1ccc(O)cc1)c1ccccc1Cl	7.2%	-6.9%	-21.6%	-10.3%	?	6.8
CCC(Sc1nc2cc3c(cc2c(=O)n1Cc1ccco1)OCO3)C(=O)Nc1ccccc1OC (centres undefined)	-0.7%	-5.1%	8.2µM*	8.2µM*	1.1%	-21.5
COc1ccc2cc(/C=C3\SC(=S)NC3=O)c(N3CCOCC3)nc2c1	?	-3.4%	11.6µM*	?	?	-68.9*
Cc1c(C)n(Cc2ccccc2)c2ccc(C(=O)NCCCN3CCOCC3)cc12	?	2.4%	?	?	19.5%	-5.5
SMILES	MCF10A rerep	SW480 rereplic	TDP1 cell noCPT	DT40 TDP1 CPT	Chronic BCR inh	IL-1B inflam inh
CC(C)Cc1nnc(NC(=O)c2ccc(-n3cncn3)c([N+](=O)[O-])c2)s1	/	/	0.8%	-19.6%	/	-4.6
CCc1cc(/C=C/c2ccnc3ccccc23)ccc1N(C)C	/	/	2.82µM*	5.01µM*	/	/
CNC(=O)c1ccc(Nc2nnc(-c3ccc(C)c(S(=O)(=O)N(C)C)c3)c3ccccc23)cc1	/	/	?	-15.9%	/	/
COc1ccccc1C(=O)c1cn(CC(=O)Nc2ccccc2F)c2nc(C)ccc2c1=O	/	/	-19.9%	-2.2%	/	/
CSc1nc2ccccc2cc1/C=C(\C#N)c1ccc(Cl)c(Cl)c1	7.31µM*	?	?	?	5.8%	-19.5
COCCN1C(=O)CCC1(C)C(=O)NC1CCCC1 (centres undefined)	/	/	5.0%	-5.8%	/	2.9
Nc1ccccc1N=Cc1ccc(-c2cccc(Cl)c2)o1	?	?	23.1µM*	20.6µM*	?	-82.3*
O=C(NCCCN1CCOCC1)c1cc2ccccc2cc1O	?	-4.4%	-19.1%	-6.7%	-2.4%	25.8
CCOC(=O)COc1cc2oc(=O)cc(C)c2cc1[N+](=O)[O-]	-3.0%	-0.8%	-7.9%	-3.7%	0.2%	?
CC(=O)Nc1ccc(S(=O)(=O)N[C@@H](C)C(=O)OCC(=O)c2ccc(C)cc2)cc1	-3.8%	-9.9%	4.6%	-5.0%	-0.6%	2.1
COc1cc2c(=O)c(C(=O)c3ccc(F)cc3)cn(Cc3cccc(F)c3)c2cc1OC	/	/	16.4µM*	20.6µM*	/	/
COc1cc(C(=O)N2CCN=C2c2ccccc2)cc(OC)c1OC	-0.6%	2.5%	-3.3%	2.7%	-1.1%	3.2
CCN(CC)c1nc(C(F)(F)F)nc2c1nnn2Cc1ccccc1	1.0%	-4.6%	-14.7%	-3.1%	13.4%	22.4
CCc1c(C)nc2ncnn2c1N1CCC(C(=O)Nc2ccccc2)CC1	0.8%	-9.5%	16.4µM*	?	-6.2%	-3.0
COc1ccc(C(=O)NCC(c2cccnc2)N2CCN(c3ccc(F)cc3)CC2)cc1OC (centres undefined)	?	-19.0%	?	?	1.5%	-9.2
COc1ccc(-c2c3c(=O)n(C)c(=O)n(C)c3c3c(-c4ccc(C)cc4)nc4ccccc4n23)cc1	/	/	-22.9%	-11.7%	/	/
NC(=S)Nc1ccc(Cl)c(Cl)c1	1.4%	-4.6%	9.2µM*	11.6µM*	?	-8.3
COc1cc2c(cc1OC)C(=O)OC2	/	/	17.4%	1.1%	/	/

Bioassay records: PubChem BioAssay, National Center for Advancing Translational Sciences (NCATS)
